# Data reported in PubChem BioAssay AID504332 (National Center for Advancing Translational Sciences (NCATS), 2011).
# Out of some 350,000 compounds screened, about 31,000 (8.9%) were called active. Inconclusive results (about 15%) are left out. The list comes from a sample in which actives are over-represented; it also holds similar structures and randomly drawn compounds. Some compounds were tested as several samples or in several runs, with calls that do not always agree. Unmarked numbers belong to inactive results. The call rests on the fitted dose curve; in most records, active means well fitted inhibition curve with a large enough effect; inconclusive means small, poorly fitted or top-dose-only effect; inactive means no such curve, though single readings can be large or run the other way.
# Target: Histone-lysine N-methyltransferase EHMT2 (Homo sapiens) (UniProt Q96KQ7)
# Sequence (Q96KQ7 913-1193 limits assumed): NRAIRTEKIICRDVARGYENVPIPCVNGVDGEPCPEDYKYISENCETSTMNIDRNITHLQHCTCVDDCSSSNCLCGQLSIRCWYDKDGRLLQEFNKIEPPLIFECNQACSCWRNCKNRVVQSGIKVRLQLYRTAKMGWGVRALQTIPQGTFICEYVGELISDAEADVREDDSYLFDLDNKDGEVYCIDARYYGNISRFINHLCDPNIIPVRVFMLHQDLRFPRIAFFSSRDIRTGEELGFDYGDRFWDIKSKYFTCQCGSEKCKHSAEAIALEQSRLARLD
# Experiment: qHTS Assay for Inhibitors of Histone Lysine Methyltransferase G9a; further: nearly all actives have a fitted effect of over 75% in size
# Settings: G9a H3K9 monomethylation, AlphaScreen, 2 h; series mostly up to 59 µM; activity, negative = inhibition: at the top concentration
# Outline: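 Compounds were preincubated with 20 nM G9a for 15 min, after which biotinylated H3K9 peptide (500 nM) and SAM (20 uM) started a 2 h room-temperature reaction. Monomethylated product was quantified by antibody-based AlphaScreen chemiluminescence.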
# On the % scale 0 is the no-effect control and ±100 the full control effect; potency means the concentration at half of the fitted maximal effect.
SMILES,"activity, negative = inhibition",Potency
Cc1cc(F)ccc1NC1(c2ccccc2)C(=O)c2ccccc2C1=O,–,14.1 µM (active)
Nc1ccc2c3c(cccc13)C(=O)NC2=O,29.3% [at 12.7 µM],–
COc1ccc(CCN(C)C(=O)C2CCCN(Cc3ccc(OC)c(OC)c3)C2)cc1OC (stereo not given),-16.1% [at 0.501 µM],5.01 µM (active)
Cc1cccc(N=C2NC(=O)/C(=C/c3cn(C)c4ccccc34)S2)c1,–,79.4 µM (active)
Cc1ccccc1CNC(=O)Cn1c(C)c2cnn(-c3ccccc3)c(=O)c2c1C,-33.3%,–
Cc1ccccc1NC(=O)Cn1c(=O)n(Cc2ccco2)c(=O)c2ccc(C(=O)NC3CCCC3)cc21,-0.813%,–
Nc1ccc(-c2nnc(-c3ccc(-c4ccccc4)cc3)o2)cc1,–,7.08 µM (active)
COc1cc2[nH]c(=O)n(Cc3ccc(C(=O)NCc4ccc(C)cc4)cc3)c(=O)c2cc1OC,-1.87%,–
COc1ccc2c(-c3ccccc3)cc(SCC(=O)N(C)C3CCS(=O)(=O)C3)nc2c1 (stereo not given),-40.4%,–
CC1CN(C(=O)N2CCC(C(=O)NCc3ccco3)CC2)c2cc(Cl)ccc2O1 (stereo not given),-27.9%,–
Cc1ccc2nc(COc3cccc(NC(=O)c4cccc(Cl)c4)c3)cc(=O)n2c1,15.9%,–
COc1ccccc1CC(=O)Nc1ccc(S(=O)(=O)N2CCCC2)cc1,10.5% [at 102 µM],–
CCN(C(=O)CSc1ncnc2sccc12)c1c(N)n(Cc2ccccc2)c(=O)[nH]c1=O,-8.47%,–
CCOc1ccc(NC(=O)c2cc3c(=O)n(Cc4cccs4)ccc3nc2C)cc1,-4.13%,–
Cc1cc(C)n2nc(C(=O)OC(C)C(=O)c3cc(C)c(C)cc3C)nc2n1 (stereo not given),20.5% [at 0.501 µM],–
COc1ccccc1/C=C/c1nc(C#N)c(NC(C)c2ccccc2)o1 (stereo not given),-49.3%,–
CN1CCN(CCC(=O)N/N=C/C=C2\N(C)c3ccccc3C2(C)C)CC1,–,31.6 µM (active)
COc1ccc(-c2ccc(CNCCCN3CCOCC3)o2)cc1Cl,–,50.1 µM (active)
Cc1ccc(CNC(=O)CCc2c(C)nc3c(c(C)nn3-c3ccccc3)c2C)cc1,1.65%,–
CCOC(=O)c1ccc(NC(=O)c2ncn(-c3ccccc3)n2)cc1,7.4%,–
CC(C)(C)OC(=O)NCCCCCNC(=O)c1[nH]cnc1C(=O)Nc1nccs1,3.9% [at 0.501 µM],–
Cc1ccc(-c2csc3nnc(SCC(=O)NCc4ccco4)n23)cc1,–,17.8 µM (active)
CCCOc1ccc(C2c3c(-c4ccccc4O)n[nH]c3C(=O)N2Cc2cccnc2)cc1 (stereo not given),-1.26%,–
CCCCOc1ccc(Cn2c(=O)oc3ccc(C)cc32)cc1OC,72.1%,–

SMILES,"activity, negative = inhibition",Potency
O=C(Nc1nc(-c2ccncc2)cs1)C1COc2ccccc2O1 (stereo not given),–,2.24 µM (active)
COc1ccc(F)cc1S(=O)(=O)Nc1ccc2c(c1)OCO2,26.9%,–
CCOc1c(OC)cccc1C(=O)NCC1(c2ccccc2)CCCC1,82.4% [at 102 µM],–
COc1ccc(C)cc1NC(=O)CNCc1cccs1,4.36% [at 102 µM],–
CN1/C(=C\C(=O)c2oc3ccccc3c2N)C(C)(C)c2ccccc21,-56.3%,–
COc1ccc(OC)c(-n2nnc3c(sc4nc(C)c(Br)c(C)c43)c2=O)c1,-25.7%,–
CCN(CC(=O)NCc1ccc(Cl)cc1)C(=O)CSc1ccccc1,-1.68% [at 12.7 µM],–
CC1CCN(c2ccc([N+](=O)[O-])c(SCCO)c2)CC1,-14.6%,–
COc1ccccc1C(=O)NCCC(=O)N(C)Cc1cccnc1,9.72%,–
COc1ccccc1NC(=O)C1CCCN1S(=O)(=O)c1ccc(Cl)cc1 (stereo not given),34.2% [at 102 µM],–
COc1ccc(CC(=O)NCC(=O)N/N=C/c2cc(Br)ccc2OC)cc1,15.3% [at 102 µM],–
COCCn1c(C)cc(C(=O)COC(=O)CNC(=O)c2ccco2)c1C,26.7%,–
Cc1cc(C#N)c(SCC(N)=O)nc1-c1ccc(F)cc1,–,12.6 µM (active)
O=C(NC1CCCCC1)c1ccc2c(c1)N(Cc1ccc(Cl)cc1)C(=O)c1ccccc1S2=O (stereo not given),4.83%,–
CC1CN(C(=S)SCC(=O)c2ccccc2)CC(C)O1 (stereo not given),–,1.78 µM (active)
Cc1ccc(-c2csc(NC(=O)Cc3cccs3)n2)cc1C,-13.1% [at 102 µM],–
O=C(CNC(=O)COc1ccccc1)NCCc1ccccn1,13.5%,–
O=C(O)c1c(CNCc2cccc(F)c2)c2ccccc2n1Cc1ccccc1,-2.2%,–
CCCCC(CC)CNC(=O)C1CCN(S(=O)(=O)c2cccc3nsnc23)CC1 (stereo not given),3.29%,–
O=C(COC(=O)c1ncc(Cl)c(Cl)c1Cl)NCc1ccccc1,-8.95%,–
COc1cc(/C=N/NC(=O)CNC(=O)c2ccncc2)ccc1OC(C)=O,15.1% [at 102 µM],–
CCS(=O)(=O)N1CCC(n2c(C)nc3cccnc32)CC1,7.57%,–
O=C(/C=C/c1ccccc1)c1ccoc1,10.3% [at 12.7 µM],–
CC(Sc1nn(-c2ccc(Cl)cc2)c(=S)s1)C(=O)NCC1CCCO1 (stereo not given),–,inactive

SMILES,"activity, negative = inhibition",Potency
CCc1nnc(NC(=O)CSc2nc3c(c(=O)n2-c2ccccc2OC)SCC3)s1,-12.8% [at 12.7 µM],–
O=C(NC1CCCCC1)C1c2ccccc2C(=O)N1Cc1ccco1 (stereo not given),-38.1% [at 102 µM],–
O=C(CC1N=C2c3ccccc3N=C(SCc3ccc(F)cc3)N2C1=O)NCc1cccs1 (stereo not given),3.62%,–
COc1ccc(S(=O)(=O)NCc2cccn2Cc2cccc(C)c2)cc1Cl,-4.35%,–
CCN(CC(=O)Nc1ccccc1C(F)(F)F)C(=O)CSCc1c(C)noc1C,9.18% [at 0.501 µM],–
Cc1cccc(-n2ccnc2SCC(=O)Nc2cccc3ccccc23)c1C,–,12.6 µM (active)
COc1cc(-c2n[nH]c(=S)n2Cc2ccccc2)cc(OC)c1OC,–,3.55 µM (active)
COc1cccc(Cn2cnc3c([N+](=O)[O-])c(C)c(C)cc32)c1,-11.2% [at 102 µM],–
COc1ccccc1N1CCN(C(=O)c2cc(-c3ccc(Cl)c(Cl)c3)on2)CC1,10.8%,–
O=S(=O)(NCCS(=O)(=O)N1CCN(c2ccccc2)CC1)c1ccc(Cl)cc1,-10.1%,–
Cc1cc(C(=O)N/N=C\C(Br)=C\c2ccccc2)c(C)o1,-42.4% [at 102 µM],–
CC(C)C12CN3CC(C(C)C)(CN(C1)C3c1ccc(OCc3ccccc3)cc1)C2=O (stereo not given),0.192%,–
COc1ccc(-c2ccc3nnc(SCC(=O)Nc4ccc(NC(C)=O)cc4)n3n2)cc1,3.85%,–
Cc1ccc(/C=C/C(=O)OCC(=O)NCc2ccc(Cl)cc2)o1,-2.38% [at 2.33 µM],–
CC1(C)O[C@@H]2[C@H](O1)[C@@H](COS(=O)(=O)O)O[C@H]2n1cnc2c(=O)[nH]cnc21,9.85% [at 2.33 µM],–
COc1ccc(C(CCN(Cc2ccc(OC)c(OC)c2)C(=O)CCl)c2ccccc2)cc1 (stereo not given),–,50.1 µM (active)
COc1ccc(CNC(=O)c2cc3c(s2)-c2ccccc2OC3)cc1,-3.7%,–
COc1ccc(C(=O)NN2C(=O)C3C(c4ccccc4)C=CC(c4ccccc4)C3C2=O)cc1 (stereo not given),17.1%,–
COc1ccc(Cl)cc1S(=O)(=O)N1CCN(CC(=O)C(C)(C)C)CC1,–,44.7 µM (active)
CCOc1ccc(CNC(=O)c2ccc3c(c2)nnn3C2CCCC2)cc1,7.24%,–
CC1(C)CC(=O)c2cnc3nc4ccccc4n3c2C1,–,17.8 µM (active)
COc1ccc(CCNc2ncnc3c2nnn3Cc2ccccc2)cc1,5.34% [at 102 µM],–
COc1ccccc1CNC(=O)c1ccc(-n2c(C)cc3c2CCCC3)cc1,-4.16%,–
O=C(CCNS(=O)(=O)c1ccc(Br)cc1)NCC1CCCO1 (stereo not given),5.66%,–

SMILES,"activity, negative = inhibition",Potency
CCOC(=O)c1sc2nc(C)[nH]c(=O)c2c1C,14.5%,–
Cc1cccc(NC(=O)Cn2nc(-c3ccc(Cl)cc3)c3ccccc3c2=O)c1,27.7%,–
COc1ccc(C(=O)Nc2ccc(-n3nncc3-c3ccccc3)cc2)cc1OC,-28%,–
Cc1cc(N2CCN(S(=O)(=O)c3ccc(C)c(C)c3)CC2)c2ccccc2n1,22.6% [at 12.7 µM],–
O=c1cc(CN2CCN(S(=O)(=O)/C=C/c3ccccc3)CC2)c2ccc(O)cc2o1,9.01%,–
C#CCOCCOCCOCCNc1nc(N2CCN(C(=O)CCCCCCCCCCNC(=O)[C@H]([C@@H](C)CC)n3cc(CCCCN=C(N)N)nn3)CC2)nc(N2CCN(C(=O)CCCCCCCCCCNC(=O)[C@H](CO)n3cc(CCCSC)nn3)CC2)n1,10.6% [at 2.33 µM],–
CCS(=O)(=O)C1=NSC2=NC(=O)/C(=C\c3ccc(OS(=O)(=O)c4ccccc4)cc3)C(=N)N21,–,39.8 µM (active)
O=C(COc1ccccc1O)NC1CCCC1,-42.6% [at 102 µM],–
O=C1CC(c2cccc(F)c2)C2=C(CCCC2=O)N1 (stereo not given),24.3%,–
Cc1ccc(NC(=O)CN(C)C(=O)c2ccc(Br)o2)cc1,-5.82% [at 102 µM],–
Cc1cc(C)c(C#N)c(SCc2[nH]nc3c2C(c2ccccc2)C(C#N)=C(N)O3)n1 (stereo not given),-44.7%,–
COc1ccc(CCNC(=O)c2ccc3c(c2)sc2nc(-c4ccc(C)cc4)cn23)cc1OC,5.17%,–
Cc1ccccc1NC(=O)NCC1CCN(Cc2cccc(Cl)c2)CC1,2.62% [at 2.33 µM],–
O=C(CSc1nnc(-c2cccnc2)n1Cc1ccco1)c1ccc(Cl)c(Cl)c1,–,50.1 µM (active)
Cc1nonc1C(=O)N/N=C/c1ccc(O)cc1,15.7%,–
COc1ccc(C2=NS(=O)(=O)N(C)C(C(=O)N(C)Cc3ccccc3)=C2)cc1,5.73% [at 12.7 µM],–
CN(C)CCn1c2c(c(SCC(=O)NCc3ccccc3)nc1=O)CCC2,-1.82% [at 102 µM],–
CC(Sc1nnc(-c2cccs2)n1C1CC1)C(=O)NCC1CCCO1 (stereo not given),29.1% [at 12.7 µM],–
CC(=O)c1ccc(NC(=O)C(C)NCc2ccc(Cl)cc2)cc1 (stereo not given),7.53% [at 102 µM],–
COc1ccccc1OCCNc1cc(N2CCOCC2)ccc1[N+](=O)[O-],–,39.8 µM (active)
CCOC(=O)c1c(NC(=O)COc2cc(C)ccc2C(C)C)sc(C)c1C,–,1.78 µM (active)
CC[n+]1cc(C)ccc1/C=C/c1ccc(N(C)C)cc1,–,6.31 µM (active)
